# Source: PubChem BioAssay AID902 (National Center for Advancing Translational Sciences (NCATS), 2007)
# Values joined by “and” are separate entries in the source; they are usually repeats but may differ in a detail not shown here. Identical values can stand only once. The campaign covered roughly 130,000 compounds. About 1,900 (1.5%) were called active. Where a call stands in place of a potency, no number is given. Roughly 5% stayed inconclusive and do not appear here. The call rests on the fitted dose curve; in most records, active means well fitted cell-killing curve with a large enough effect; inconclusive means small, poorly fitted or top-dose-only effect; inactive means no such curve, though single readings can be large or run the other way. The full list was thinned out, with actives kept by preference. Some compounds were tested as several samples or in several runs, with calls that do not always agree.
# Assay: qHTS Screen for Compounds that Selectively Target Cancer Cells with p53 Mutations: Cytotoxicity of p53ts Cells at the Nonpermissive Temperature; further: nearly all actives have a fitted effect of over 55% in size
# Conditions: H1299-p53A138V viability at 39C, ATP luminescence, 24 h; series mostly up to 46.1 µM
# Potency means the concentration at half of the fitted maximal effect.
row,SMILES,Potency
1,CC(C)c1ccc(NC(=O)c2ccc3c(O)c(S(=O)(=O)c4ccccc4)c(=O)[nH]c3c2)cc1,6.31 µM (active)
2,Cc1ccsc1C(=O)OCC(=O)c1cc(C)n(CC2CCCO2)c1C (stereo unspecified),7.94 µM (active)
3,Cc1ccc(OCC(=O)Nc2ccc(-c3nnc(-c4ccco4)o3)cc2)cc1,inactive
4,Cc1ccc(C)c(S(=O)(=O)c2nnn3c2nc(N2CCOCC2)c2sccc23)c1,inactive
5,COC(=O)c1ccc(-c2nc3cc(NC(C)=O)ccc3o2)cc1,inactive
6,COc1ccc(NS(=O)(=O)c2cc3c4c(c2)CC(=O)N4CCC3)cc1Cl,inactive
7,Cc1csc(-c2nc3ccccc3n2C)n1,25.1 µM (active)
8,CCC(CC)c1nnc(NS(=O)(=O)Cc2ccccc2)s1,inactive
9,COc1ccc(-n2ncc3c(N4CCc5ccccc54)ncnc32)cc1,inactive
10,Cc1ccc(NC(=O)c2cccc(N(C)C)c2)cc1NC(=O)c1ccc(O)cc1,7.94 µM (active)
11,Cn1c(=O)n(Cc2c(F)cccc2Cl)c(=O)c2c1nc1n2CCN1c1ccc(F)cc1,inactive
12,O=C(O)c1ccc(Cn2c(SCc3ccc(F)cc3)nc3ccncc32)cc1,inactive
13,COc1ccc2oc(-c3ccc(C)c(NC(=O)c4sc5ccccc5c4Cl)c3)nc2c1,inactive
14,Cc1cc(/C=N/n2cnnc2)c(C)n1-c1cccc(C(=O)O)c1,inactive
15,CCN(C(=O)c1sc2cc(OC)ccc2c1Cl)c1ccccc1,inactive
16,Fc1ccc(C(Nc2ccc(Cl)c(C(F)(F)F)c2)c2nnc(-c3ccccc3)o2)cc1 (stereo unspecified),inactive
17,Cc1cccc2nc(-c3ccc(Cl)s3)c(Nc3ccc4c(c3)OCCO4)n12,inactive
18,O=C(CC(c1cccs1)N1Cc2ccccc2C1=O)Nc1ccc(F)c(F)c1 (stereo unspecified),inactive
19,Cc1cccc(N2CCN(c3ccc(C(=O)O)cc3NC(=O)c3ccccc3F)CC2C)c1 (stereo unspecified),inactive
20,CCOC(=O)c1c(C)[nH]c(C)c1S(=O)(=O)N1CCCC(C(=O)NCc2ccccc2Cl)C1 (stereo unspecified),inactive
21,CN1CCC[C@@H]1CCO[C@](C)(c1ccccc1)c1ccc(Cl)cc1,inactive and 12.6 µM (active)

row,SMILES,Potency
1,c1ccc(CNc2ncnc3[nH]ncc23)cc1,inactive
2,COc1ccc(-c2nc(-c3ccccc3)no2)c(OC)c1,6.31 µM (active)
3,CCOC(=O)c1c(S(=O)(=O)N2CCCC(C(=O)NCc3ccc(F)cc3)C2)c(C)n(CC)c1C (stereo unspecified),inactive
4,Cc1nc2sc(C(c3ccco3)N3CCOCC3)c(O)n2n1 (stereo unspecified),inactive
5,Cn1c(-c2ccco2)nc2cc3ccccc3cc21,1.26 µM (active)
6,O=C(NCC(c1cccnc1)N1CCc2ccccc21)c1cccc(C(F)(F)F)c1 (stereo unspecified),inactive
7,COc1cc(CNCCSc2nnnn2C)ccc1OCc1c(F)cccc1Cl,inactive
8,CC(C)(C)c1csc(NC2=NS(=O)(=O)c3ccccc32)n1,12.6 µM (active)
9,Cc1ccccc1-c1nc(CS(=O)(=O)CC(=O)N2CCc3ccccc3C2)c(C)o1,inactive
10,CN1CCCC1CCO[C@@](C)(c1ccccc1)c1ccc(Cl)cc1 (stereo partly specified),inactive
11,CCN(C(=O)Cn1cnc2sc(C)c(S(=O)(=O)N3CCN(c4ncccn4)CC3)c2c1=O)c1ccccc1F,inactive
12,Cc1cccc(OCCSc2nc3ccccc3n2CC(=O)N2CCCCC2)c1C,inactive
13,CC(C)(C)c1ccc(C(=O)N2CCC(c3nc(-c4ccc(S(=O)(=O)N5CCCC5)cc4)no3)CC2)cc1,inactive
14,CCN(C(=O)Cn1c(=O)nc(-c2ccccc2)c2cc(Cl)ccc21)c1cccc(C)c1,15.8 µM (active)
15,CCN(CC)c1cc(NC2CCCCC2)c2c3c(onc13)-c1ccccc1C2=O,inactive
16,CCOc1ccc(C(=O)Nc2ccncc2)cc1,inactive
17,COc1cccc(-c2n[nH]c3c2C(c2cccc(O)c2)N(C)C3=O)c1 (stereo unspecified),inactive
18,Cc1cc(C)c2c(n1)nn1c(N3CCOCC3)cc(C)nc21,inactive
19,CCOC(=O)C1=C(c2ccc(OC)cc2)C(=O)c2ccccc2C1=O,7.08 µM (active)
20,COc1cccc(-n2cc(C(=O)NCc3cccc(Cl)c3)c3ccccc3c2=O)c1,inactive
21,COc1cccc(NC(=O)CSc2cc(=O)n(C)c3ccc(Cl)cc23)c1,inactive

row,SMILES,Potency
1,O=C(O)c1ccc(NC(=O)c2cccs2)cc1,inactive
2,COC(=O)Cc1cc(=O)n(-c2nc3ccccc3s2)[nH]1,inactive
3,O=C(Nc1c2c(nc3ccccc13)CCCC2)c1ccccc1Br,inactive
4,CC1Cc2cc(S(=O)(=O)CCC(=O)Nc3ccc(F)c(Cl)c3)ccc2N1C(=O)C1CC1 (stereo unspecified),inactive
5,Cc1cccc(OCC(=O)N(Cc2ccc(C(C)C)cc2)Cc2ccco2)c1C,inactive
6,COc1cccc(C(=O)N(Cc2cccc(Cl)c2)Cc2ccco2)c1,inactive
7,CCOc1ccc(/C(O)=C2/C(=O)C(=O)N(Cc3cccnc3)C2c2ccc(N(C)C)cc2)c(C)c1 (stereo unspecified),inactive
8,COc1ccccc1-n1nnnc1S(=O)(=O)Cc1ccc(Cl)cc1,6.31 µM (active)
9,Cc1c2cnn(-c3ccccc3)c(=O)c2c(C)n1C(C)C(=O)Nc1ccc(Br)cc1F (stereo unspecified),inactive
10,CCCC(=O)N1c2ccc(-c3csc(N)n3)cc2CC1C (stereo unspecified),12.6 µM (active)
11,CC(NC(=O)c1cc(Sc2ccc(F)cc2F)nc2ccccc12)c1ccccc1 (stereo unspecified),inactive
12,c1ccc2[nH]c(NCCN3CCOCC3)nc2c1,inactive
13,COc1ccc(C(=O)Nc2onc3c2CCCC3)cc1,10 µM (active)
14,COc1ccc(C2C(C#N)=C(N)Oc3n[nH]c(C)c32)cc1CN1CCN(c2ccc(F)cc2)CC1 (stereo unspecified),inactive
15,Cn1c(=NC(=O)CSCC(=O)N2CCOCC2)sc2ccccc21,inactive
16,CC1(C)CC(=O)c2cc(OCC(=O)NCC3CCCO3)ccc2O1 (stereo unspecified),inactive
17,CCCc1[nH]nc2c1C(c1ccc(OC)c(Cn3nc(C)c(Br)c3C)c1)C(C#N)=C(N)O2 (stereo unspecified),7.94 µM (active)
18,CCOc1ccc(NC(=O)Nc2cc(C)on2)cc1,inactive
19,O=C(O)Cc1ccc(NC(=O)c2cccs2)cc1,inactive
